The values below come from PubChem BioAssay (NCATS).

“And” between values parts separate entries of the source, which are not always exact repeats. Equal entries are not always repeated. Values without a mark were called inactive. Results filed as inconclusive are left out. The source made the active and inactive calls. Unless noted, the call rests on the fitted dose curve; in most records, active means well fitted curve in the direction sought with a large enough effect; inconclusive means small, poorly fitted or top-dose-only effect, or another doubt; inactive means no such curve, though single readings can be large; an effect the other way counts as inactive or inconclusive.

For one assay, the system named is OV90. In words: Primary qHTS to identify gynecologic anti-cancer compounds using libraries of approved drugs and bioactive compounds (AID 1345084). Further: on the % scale 0 is the no-effect control and ±100 the full control effect; nearly all actives have a fitted effect of over 55% in size. Particulars: Gynecologic cancer cell panel viability, ATPlite luminescence, 48 h; series mostly up to 57.5 µM. The method, boiled down:
(§1)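 48 h compound exposure at 37 C, 5% CO2; five-point qHTS. ATPlite luminescence readout of cell ATP.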
In general terms: qHTS replaces the single test concentration by a dilution series.

The subject of another assay is PA-1. The assay is described as above. To be noted: Gynecologic cancer cell panel viability, ATPlite luminescence, 48 h; series mostly up to 57.5 µM. The essentials:
as §1
For orientation: Cellular ATP, detected with luciferase, serves as a proxy for viable cell number.

The next assay concerns SKOV3. Described as above. Particulars: Gynecologic cancer cell panel viability, ATPlite luminescence, 48 h; series mostly up to 57.5 µM. The essentials: as §1
The test system of the next assay is Tov-21-G. The assay is described as above. To be noted: Gynecologic cancer cell panel viability, ATPlite luminescence, 48 h; series mostly up to 57.5 µM. The essentials: as §1
The next assay relates to Tov112D. Described as above. To be noted: Gynecologic cancer cell panel viability, ATPlite luminescence, 48 h; series mostly up to 57.5 µM. The essentials: as §1
Assay [1] in a line: Drug repurposing screens with cells derived from glioblastoma tumor samples (AID 1345199). Further: nearly all actives have a fitted effect of over 40% in size. Further: potency means the concentration at half of the fitted maximal effect. On activity, negative = cell killing: on the % scale 0 is the no-effect control and ±100 the full control effect. To be noted: GBM patient neurospheres viability, ATP luminescence, 48 h. The essentials: (§2)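 Primary testing used CD133+ neurospheres from four GBM patients, seven concentrations, 48 h exposure and ATP-based viability; confirmation added three slower-growing patient lines.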
The test system of another assay is astro. The description is as above. Particulars: viability, ATP luminescence, 48 h; series mostly up to 45.9 µM. The essentials: as §2
For assay [2], the target named is Nuclear receptor subfamily 1 group I member 2 (Rattus norvegicus) (UniProt Q9R1A7). Kind of assay: qHTS assay for small molecule activators of the rat pregnane X receptor (rPXR) signaling pathway (AID 651751; call rule not given here; further: 0% is about no effect). Particulars: rPXR reporter cells, luciferase (One-Glo), 24 h.
Sequence of Nuclear receptor subfamily 1 group I member 2 (Rattus norvegicus) (Q9R1A7 whole entry, looked up): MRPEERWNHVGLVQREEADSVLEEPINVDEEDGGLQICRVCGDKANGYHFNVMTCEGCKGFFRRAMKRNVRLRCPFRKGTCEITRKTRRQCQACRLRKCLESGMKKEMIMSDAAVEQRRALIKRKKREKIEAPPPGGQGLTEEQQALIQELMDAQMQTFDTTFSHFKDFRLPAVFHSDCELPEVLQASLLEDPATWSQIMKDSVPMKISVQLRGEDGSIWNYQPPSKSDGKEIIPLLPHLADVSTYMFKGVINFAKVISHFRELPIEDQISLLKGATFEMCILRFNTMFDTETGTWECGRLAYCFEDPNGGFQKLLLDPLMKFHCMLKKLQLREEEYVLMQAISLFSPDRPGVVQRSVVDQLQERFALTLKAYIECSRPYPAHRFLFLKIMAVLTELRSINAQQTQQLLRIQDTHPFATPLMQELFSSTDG
Assay [3] can be described thus: qHTS assay for small molecule activators of the human pregnane X receptor (PXR) signaling pathway (AID 720659; call rule not given here; further: 0% is about no effect).
The nature of assay [4]: qHTS assay to identify inhibitors of the type 1 interferon - major histocompatibility complex class I in skeletal muscle: Counter screen cell viability and HiBit confirmation (AID 1347412). Further: on the % scale 0 is the no-effect control and ±100 the full control effect; nearly all actives have a fitted effect of over 60% in size. To be noted: iHSKM muscle cells + IFN-b, HiBiT or CellTiter-Glo, 24 h; Viability; at 45.9 µM (top of the series). The essentials: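 CRISPR HLA-B*08:01-HiBit immortalized human myoblasts (C25cl48) stimulated with 4 ng/ml IFN-beta and compounds (12-point 1:3, top 46 uM final) for 24 h at 37 C. Duplicate plates read by HiBit lytic luminescence or CellTiter Glo ATP.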

The mark [5] stands for this setting: at 45.9 µM (top of the series), tumour line B.
The mark [6] stands for this setting: at 45.9 µM (top of the series), tumour line D.
Where [7] appears, read: at 46.1 µM (top of the series), tumour line C.
[8] abbreviates: at 46 µM (top of the series), tumour line A.

For `CC(N=C(NC#N)Nc1ccncc1)C(C)(C)C` (stereo unspecified), the Potency entry in the assay on OV90, in the assay on PA-1, in the assay on SKOV3, with Tov-21-G, with Tov112D and in the assay with astro was “inactive” in each case. The results for the activity, negative = cell killing in assay [1] (setting [5]), in assay [1] (setting [6]) and in assay [1] (setting [7]) were -17.7%, -6.7% and -1.36%, respectively.

With `C[C@]12CC[C@@H]3c4ccc(O)cc4C[C@@H](CCCCCCCCCS(=O)CCCC(F)(F)C(F)(F)F)[C@H]3[C@@H]1CC[C@@H]2O` (stereo partly specified), the Potency result with OV90, in the assay on PA-1, in the assay on SKOV3, in the assay with Tov-21-G, in the assay on Tov112D and in the assay with astro was “inactive” throughout. Moreover, the activity, negative = cell killing in [1] (setting [5]) was 11.9%; in assay [1] (setting [6]), -8.98%; in assay [1] (setting [7]), 16.6%. Besides, the Potency in assay [1] (tumour line A) was 4.47 µM (active).

Turning to `N[C@@H](COP(=O)(O)O)C(=O)O`, the Potency result in the assay on OV90, in the assay with PA-1, in the assay on SKOV3, with Tov-21-G, in the assay on Tov112D and in the assay with astro was “inactive” in each case. For the same molecule, the values for the activity, negative = cell killing in assay [1] (setting [5]), in assay [1] (setting [6]) and in assay [1] (setting [7]) were -4.31%, -5.04% and -9.92%, respectively.

`CCCCNC(=O)NS(=O)(=O)c1ccc(C)cc1`: the Potency result with OV90, with PA-1, in the assay on SKOV3, with Tov-21-G, with Tov112D and in the assay on astro was “inactive” throughout. For the same molecule, the activity, negative = cell killing was -7.32% in assay [1] (setting [5]), -11.9% in assay [1] (setting [6]), -4.33% in assay [1] (setting [8]) and 8.27% in [1] (setting [7]). Also, the max response in assay [2] was -1.54% and 0.831%. In addition, in assay [3], the result was inactive.

With `CCOC(=O)C1=C(C)NC(C)=C(C(=O)OC)C1c1cccc([N+](=O)[O-])c1` (stereo unspecified), the Potency result with OV90, with PA-1, in the assay with SKOV3, in the assay with Tov-21-G, with Tov112D and in the assay with astro was “inactive” throughout. For the same molecule, the values for the activity, negative = cell killing in assay [1] (setting [5]), in [1] (setting [6]) and in assay [1] (setting [7]) were 3.31%, -28.4% and -23.9%, respectively. For the same molecule, the Potency in assay [1] (tumour line A) was 11.2 µM (active).

`NCCCNCCSP(=O)(O)O`: the activity change, negative = cytotoxicity with OV90 was -0.281% [at 11.6 µM]; in the assay with PA-1 it was 1.25% [at 11.6 µM]; in the assay with SKOV3, 19.8% [at 11.6 µM]; in the assay with Tov-21-G, -2.2% [at 11.6 µM]; in the assay with Tov112D, 1.24% [at 11.6 µM]. For the same molecule, the activity, negative = cell killing is -11.7% in [1] (setting [5]), -3.44% in [1] (setting [6]), -3.51% in assay [1] (setting [8]) and 0.364% in [1] (setting [7]). Further, the Potency result in the assay with astro is “inactive”.

Take `NC(=O)c1cn(Cc2c(F)cccc2F)nn1`: the Potency result in the assay on OV90, with PA-1, with SKOV3, in the assay on Tov-21-G, in the assay with Tov112D and in the assay with astro was “inactive” each time. Besides, the activity, negative = cell killing in assay [1] (setting [5]) was -2.3%; in assay [1] (setting [6]), -3.04%; in assay [1] (setting [8]), -26.2%; in assay [1] (setting [7]), -19.6%.

For `NS(=O)(=O)c1cc2c(cc1Cl)NC(C1CC3C=CC1C3)NS2(=O)=O` (stereo unspecified), the Potency result in the assay on OV90, with PA-1, in the assay on SKOV3, in the assay on Tov-21-G, in the assay with Tov112D and with astro was “inactive” throughout. In addition, the activity, negative = cell killing in assay [1] (setting [5]) was 0.786%; in assay [1] (setting [6]) it was 7.03%; in assay [1] (setting [8]) it was -11.5%; in assay [1] (setting [7]), -5.22%.

Regarding `Cc1ccc(=O)n(-c2ccccc2)c1`, the Potency result in the assay on OV90, in the assay with PA-1, in the assay on SKOV3, in the assay with Tov-21-G, with Tov112D and in the assay with astro was “inactive” each time. The activity, negative = cell killing was -7.87% in assay [1] (setting [5]), 11.3% in assay [1] (setting [6]), -13.3% in assay [1] (setting [8]) and -7.43% in assay [1] (setting [7]).

Consider `COCCc1ccc(OCC(O)CNC(C)C)cc1` (stereo unspecified), for which the Potency entry in the assay on OV90, in the assay on PA-1, in the assay with SKOV3, in the assay with Tov-21-G, in the assay with Tov112D and in the assay with astro was “inactive” each time. Further, the activity, negative = cell killing in [1] (setting [5]) is -10.1% and -7.19% and -6.43%; in [1] (setting [6]), 1.85% and 20.6% and -26.1%; in assay [1] (setting [8]), -33.9%; in assay [1] (setting [7]), -0.129% and -0.523%.

Take `Brc1c(NC2=NCCN2)ccc2nccnc12`: the Potency result with OV90, with PA-1, with SKOV3, in the assay with Tov-21-G, with Tov112D and in the assay with astro was “inactive” each time. Further, the values for the activity, negative = cell killing in assay [1] (setting [5]), in assay [1] (setting [6]) and in [1] (setting [7]) were -5.79%, -4.16% and 4.36%, respectively.

With `CN1C(=O)CC[C@H]1c1cccnc1`, the Potency result in the assay with OV90, in the assay on PA-1, with SKOV3, in the assay on Tov-21-G, in the assay with Tov112D and in the assay on astro was “inactive” throughout. Also, the activity, negative = cell killing is -1.32% in assay [1] (setting [5]), -18.5% in assay [1] (setting [6]), -11.4% in assay [1] (setting [8]) and -34.2% in [1] (setting [7]).

`C[N+](C)(C)CCCCCCCCCC[N+](C)(C)C`: the Potency entry in the assay on OV90, with PA-1, in the assay on SKOV3, with Tov-21-G, in the assay on Tov112D and in the assay with astro was “inactive” in each case. In addition, the activity, negative = cell killing in [1] (setting [5]) was -8.43%; in assay [1] (setting [6]), -24.4%; in assay [1] (setting [8]), -24.5%; in assay [1] (setting [7]), -2.46%.

Turning to `C[C@]12C=CC(=O)C=C1CC[C@H]1[C@@H]3C[C@@H](O)[C@](O)(C(=O)CO)[C@@]3(C)C[C@H](O)[C@@]12F`, the Potency entry in the assay with OV90, with PA-1, in the assay with SKOV3, in the assay with Tov-21-G, in the assay with Tov112D and with astro was “inactive” each time. For the same molecule, the activity, negative = cell killing was -11.4% in [1] (setting [5]), -6.95% in assay [1] (setting [6]), -27.1% in assay [1] (setting [8]) and 7.27% in assay [1] (setting [7]). In assay [4], the activity change, negative = inhibition was 8.47%. In addition, in [2], the max response is 3.64%.

On to `CN(C)CCN(Cc1cccs1)c1ccccn1`, for which the Potency result in the assay on OV90, in the assay with PA-1, in the assay with SKOV3, with Tov-21-G, in the assay on Tov112D and in the assay on astro was “inactive” throughout. The activity, negative = cell killing in [1] (setting [5]) was -18%. Moreover, in assay [1] (tumour line A), the Potency was 8.91 µM (active).

Take `CCN(CC)CCOCCOC(=O)C1(c2ccccc2)CCCC1`: the Potency entry in the assay on OV90, in the assay with PA-1, in the assay with SKOV3, in the assay on Tov-21-G and in the assay on Tov112D was “inactive” in each case. Further, the activity, negative = cell killing in [1] (setting [7]) was -28.4%. Further, the Potency in [1] (tumour line A) was 2.24 µM (active); in [1] (tumour line D), 12.6 µM (active); in the assay on astro it was 35.5 µM (active).

Take `CCn1nc(C(=O)O)c(=O)c2cc3c(cc21)OCO3`: the Potency entry in the assay with OV90, in the assay with PA-1, with Tov-21-G and in the assay with Tov112D was “inactive” each time. In addition, the activity, negative = cell killing in assay [1] (at 20 µM (top of the series), tumour line C) was -1.32%; in assay [1] (at 21.2 µM (top of the series), tumour line B), -10.1%; in assay [1] (at 21.2 µM (top of the series), tumour line D), -5.8%; in [1] (at 21.3 µM (top of the series), tumour line A) it was -22.7%.
